What all share (assay): NCI-60 one-dose screen, 48 h (100 = growth as untreated, 0 = no growth, -100 = all killed)
Common to all, as to conditions: 10 µM unless noted

For assay [1], the system named is DU-145 prostate.
For assay [2], the system named is K-562 leukemia.
Assay [3] relates to MALME-3M melanoma.
Assay [4] concerns MDA-MB-231 breast.
Assay [5] has as its system RXF 393 renal.
In assay [6] the test system is SF-268 CNS.
The test system of assay [7] is SF-295 CNS.
In assay [8] the test system is SF-539 CNS.
Assay [9] concerns UACC-257 melanoma.
Assay [10] concerns M14 melanoma.
Assay [11] relates to HCT-15 colon.
Assay [12] deals with HT29 colon.
For assay [13], the system named is SNB-75 CNS.
Assay [14] deals with SNB-19 CNS.
Assay [15] deals with U251 CNS.
Assay [16] concerns PC-3 prostate.
The subject of assay [17] is SK-MEL-5 melanoma.
Assay [18] deals with UACC-62 melanoma.
Assay [19] deals with LOX IMVI melanoma.
The test system of assay [20] is SK-MEL-28 melanoma.

The panel holds about 83,000 compounds, 20% with a hit somewhere; the sample as a whole holds those more often.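 Negative percent growth values reflect cell death: -40 means 40% of the cells present at the start died, and -100 means all died.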 A number with no mark means an inactive call. The source made the active and inactive calls. The calls were made as follows: active = growth percent below 10; inactive = the rest.

For `Ic1ccc(OCCCCn2ccnc2)cc1`, the growth in assay [1] is 81.2%; in [2] it was 37.6%; in [3] it was 1.9% (active); in assay [4] it was 68.6%; in assay [5] it was 67.1%; in assay [6], 83.3%. The growth is 77.9% in [7]; 83.8% in [8]; 64.3% in assay [9]; 49.6% in assay [10]; 74.5% in assay [11]; 27.5% in assay [12]. For the same molecule, the growth in assay [13] was 64.5%; in [14], 65.2%; in assay [15], 67.8%; in [16], 48.6%; in assay [17], 79.6%; in [18], 40.6%. Further, the growth in assay [19] was 80.3%; in assay [20], 55.9%.
As to `CC(=O)N1N=C(c2ccc(Nc3nc(Nc4ccccc4)nc(Nc4ccccc4)n3)cc2)CC1c1ccccc1` (stereo not given), the growth in assay [1] was 97.6%; in assay [2] it was 68.9%; in assay [3], 78.7%; in [4], 71.7%; in assay [5], 137%; in assay [6], 89.2%. For the same molecule, the growth in assay [7] is 85.6%; in [8], 88.8%; in [9] it was 113%; in assay [10], 84.6%; in [11], 87%; in assay [12], 103%. Moreover, the growth in assay [13] was 90.8%; in assay [14] it was 84.3%; in assay [15], 92.6%; in assay [16] it was 80.5%; in [17], 78.4%; in assay [18], 91%. Also, the growth in assay [19] is 89.4%; in assay [20], 111%.
Regarding `CCN1C(=S)N(c2ccccc2)C2C1NN=c1s/c(=C3\C(=O)N(C(C)C)c4ccccc43)c(=O)n12` (stereo not given), the growth is 58% in assay [1]; 87.2% in assay [2]; 60.7% in assay [3]; 36.5% in assay [4]; 107% in [5]; 95.8% in assay [6]. Further, the growth is 98.9% in assay [7]; 10.4% in assay [8]; 92.7% in assay [9]; 81.8% in assay [10]; 93.3% in assay [11]; 69.6% in assay [12]. In addition, the growth in [13] is 61%; in [14], 81.9%; in assay [15] it was 64.6%; in assay [16], 79.3%; in assay [17], 92.1%; in assay [18] it was 83.5%. Besides, the growth is 47.5% in assay [19] and 102% in assay [20].
Take `Clc1ccc(/C=N\N=C\c2ccc(Cl)c(Cl)c2)cc1Cl`: the growth is 3.88% (active) in assay [1]; 88.8% in [2]; 125% in [3]; 80.6% in [4]; 79.3% in assay [5]; 91.9% in assay [6]. The growth is 81.1% in [7]; 102% in assay [8]; 106% in [9]; 88.6% in [10]; 7.55% (active) in assay [11]; 32.3% in [12]. The growth was 123% in assay [13]; 95.1% in assay [14]; 76.3% in [15]; 71% in [16]; 93.8% in assay [17]; 84.1% in assay [18]. Moreover, the growth is 72.4% in [19] and 101% in [20].
Consider `O=C1c2c(c3c4ccccc4[nH]c3c3ccc4ccccc4c23)C(=O)N1CCN1CCOCC1`, for which the growth in [1] is 39.7%; in assay [2], 10.9%; in assay [3], 44.5%; in [4], 69.5%; in assay [5], 18%; in assay [6] it was 56.8%. The growth is 29.1% in assay [7]; 51.7% in assay [8]; 79.7% in assay [9]; 36.8% in assay [10]; 20.6% in assay [11]; 35.6% in [12]. For the same molecule, the growth in [13] was 63.7%; in [14], 56%; in assay [15] it was 32.3%; in assay [16], 35.1%; in assay [17], 37.4%; in assay [18], 38.7%. The figures for the growth in [19] and in assay [20] were 27.2% and 73.9%, respectively.
Take `COc1ccc(CNc2c3ccccc3nc3ccccc23)cc1`: the growth in assay [1] was 48%; in [2], 6.97% (active); in assay [3] it was 40%; in [4], 47.4%; in [5], 27.6%; in assay [6] it was 63.4%. For the same molecule, the growth is 39.1% in assay [7]; 27.5% in assay [8]; 52.3% in [9]; 37.1% in assay [10]; 22% in assay [11]; 19.3% in [12]. Further, the growth in assay [13] was 61.8%; in assay [14], 34%; in [15], 36.5%; in assay [16], 34%; in assay [17] it was 62.2%; in [18], 55.8%. The growth is 20.9% in assay [19] and 79.6% in assay [20].
For `COC(=O)C1Cc2ccccc2CN1C(=O)c1ccc2c(c1)Cc1ccccc1-2` (stereo not given), the growth in [1] is 59.8% [50 µM]; in assay [2], 21.2% [50 µM]; in assay [3], 17.7% [50 µM]; in assay [4] it was 42.3% [50 µM]; in assay [5], 51.2% [50 µM]; in [6] it was 49.3% [50 µM]. Also, the growth is 30.2% [50 µM] in [7]; 70.1% [50 µM] in [8]; 29% [50 µM] in assay [9]; 30.9% [50 µM] in [10]; 22.4% [50 µM] in assay [11]; 23.1% [50 µM] in assay [12]. Moreover, the growth in [13] is 60.8% [50 µM]; in assay [14] it was 43.7% [50 µM]; in [15] it was 32.3% [50 µM]; in assay [16], 21.2% [50 µM]; in assay [17] it was -39.9% [50 µM] (active); in assay [18], 33.3% [50 µM]. Besides, the growth is 35.8% [50 µM] in assay [19] and 47.8% [50 µM] in assay [20].

The values are drawn from PubChem BioAssay (NCI).
